Assay results taken from PubChem BioAssay AID618 (Sanford-Burnham Center for Chemical Genomics, 2007).
The whole screen tested about 87,000 compounds, of which about 540 (0.62%) were called active. No rule for the calls is given here. The full list was thinned out, with actives kept by preference. Entries with a potency or affinity are not part of this list.

assay: inhibitors of MT1-MMP promoter transcription, cell-based, luciferase reporter, luminescence (AID 618); details: MT1-MMP promoter luciferase reporter cells;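 also: actives suppress MT1-MMP promoter-driven transcription so potencies describe inhibitors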

SMILES | outcome
Cc1nn(Cc2nc(-c3cccs3)no2)c(C)c1Br | inactive
c1cc2c(cc1C1CCCCC1)c1c3n2CCCNC3CCC1 (configuration not stated) | active
CCC(C)C(=O)N1CCc2cc(-c3csc(N)n3)ccc21 (configuration not stated) | inactive
O=C1CCCC2=C1C(Cc1ccccc1)C1=C(CCCC1=O)O2 | inactive
Nc1nc(-c2ccccc2)cs1 | inactive
CCOc1cc(-c2nnc(-c3ccco3)o2)cc(OCC)c1OCC | inactive
CCC1CCCCN1C(=O)CSc1nnc(-c2ccc3c(c2)OCCO3)o1 (configuration not stated) | inactive
CC(=O)Nc1nnc(Cc2ccccc2)s1 | inactive
COC(=O)CSc1cc(C(=O)c2nccn2C)c2ccccc2n1 | inactive
COc1ccc(-c2nn(C)c3sc(C(=O)NCc4ccco4)cc23)cc1OC | inactive
CNC(=O)Nc1ccccc1F | inactive
CCCSc1nnc(Sc2nnnn2-c2ccccc2)s1 | inactive
CCn1c(CCNC(=O)c2cccs2)nnc1SCC(=O)NC1CCCCC1 | inactive
OCCN1CCN(CCCN2c3ccccc3Sc3ccc(C(F)(F)F)cc32)CC1 | active
CN1CCN(CCCN2c3ccccc3Sc3ccc(Cl)cc32)CC1 | inactive
COc1cc(OC)cc(-c2cc3nc(C)c(CCC(=O)NC(C)CCc4ccco4)c(C)n3n2)c1 (configuration not stated) | inactive
CCCC1(C(=O)OC)NC(c2cc(OC)c(OC)c(OC)c2)C2C(=O)N(CC)C(=O)C21 (configuration not stated) | inactive
CCCCC(CC)CNC(=O)C1CCCN(S(=O)(=O)c2cnc[nH]2)C1 (configuration not stated) | inactive
CC(=O)C1=C(O)C(=O)N(Cc2ccccc2)C1c1cccs1 (configuration not stated) | inactive
C=CCSc1nnc(-c2ccc(Cl)cc2Cl)o1 | inactive
CC[C@H]1CN2CCc3cc(OC)c(OC)cc3[C@@H]2C[C@@H]1C[C@H]1NCCc2cc(OC)c(OC)cc21 | active
Cc1ccc2oc(-c3ccc(NC(=O)CC(C)C)cc3)nc2c1 | inactive
CCCc1nc(SCc2ccccn2)c2c(=O)n(C)c(=O)n(C)c2n1 | inactive
CCOc1cc(N2CCOCC2)c(OCC)cc1NC(=O)CCS(=O)(=O)c1ccc(Cl)cc1 | inactive

SMILES | outcome
CC(C)(C)c1ccc(S(=O)(=O)NCc2ccc(C(=O)N3CCCC3)cc2)cc1 | inactive
COc1ccc(OC)c(NC(=O)C2CCCNC2=O)c1 (configuration not stated) | inactive
Cc1ccccc1S(=O)(=O)Cc1ccc(C(=O)N2CC(C)CC(C)C2)o1 (configuration not stated) | inactive
CCn1c(=O)cc(SCC(=O)Nc2ccccc2N2CCN(C)CC2)c2ccccc21 | inactive
CC1=CC(C)(C)N(S(=O)(=O)c2ccc(C)cc2)c2ccccc21 | active
Cc1oc2c(c1C(=O)c1ccccc1)C(=O)C(=O)c1ccccc1-2 | active
CCN(CC)c1ccc(NC(=O)CCCCCN2C(=O)c3ccccc3C2=O)cc1 | inactive
COc1ccc(N2CCN(C(=O)CSc3nnc(-c4cccnc4)n3-c3ccc(F)cc3)CC2)cc1 | inactive
O=C(Nc1cccc(-c2cnc3ccccc3n2)c1)c1ccco1 | inactive
CCCCCCCNC1=CC(=O)CC(c2ccco2)C1 (configuration not stated) | inactive
CCOC(=O)c1c(C)c(C(=O)NC2CCCCC2)c(C)n1CC | inactive
NC(=O)CSc1nnc2sc3ccccc3n12 | inactive
Cc1ccc(Oc2cc(-n3nc(C)cc3C)ncn2)cc1 | inactive
Cc1onc(-c2ccccc2Cl)c1-c1nc(-c2ccccn2)no1 | inactive
Cc1ccc(SCc2nc(-c3ccccn3)no2)cc1 | inactive
COc1ccc(CCNC(=O)Cn2cnc3c(nnn3Cc3ccccc3F)c2=O)cc1OC | inactive
N#C/C(=C\c1ccc[nH]1)Sc1nc2ccccc2s1 | inactive
c1ccc2nc(-c3nc4ccccc4[nH]3)ccc2c1 | active
COc1cccc(CNc2ccc(F)c(Cl)c2)c1OC | inactive
O=C(C1CCCN(Cc2ccccc2)C1)N1CCCCC1 (configuration not stated) | inactive
CCOc1ccc(C(=O)NCCCn2ccnc2)cc1 | inactive
Cc1c(NC(=O)c2cc(C(C)C)on2)c(=O)n(-c2ccccc2)n1C | inactive
CCn1c(=O)c(=O)n(CC)c2cc(S(=O)(=O)Nc3cccc(OC)c3)ccc21 | inactive
O=C(/C=C/Nc1ccc(F)cc1)c1ccco1 | inactive

SMILES | outcome
CCc1nnc(NC(=O)C2COc3ccccc3O2)s1 (configuration not stated) | inactive
Nc1ccc(Br)c2c1C(=O)c1ccccc1C2=O | inactive
O=C(Nc1cccc(O)c1)c1ccccc1 | inactive
Cc1nnc2sc(-c3ccc(NC(=O)c4cccnc4)cc3)nn12 | inactive
CC(=O)c1c(C)[nH]c(C(=O)Nc2cc(C)ccc2C)c1C | inactive
COc1cc(C(=O)N2CCN(c3cccc(C)c3C)CC2)cc(OC)c1OC | active
NC(=O)c1c(NC(=O)c2ccco2)sc2c1CCC2 | inactive
Cc1ccc(-c2csc3ncnc(NCCN4CCOCC4)c23)cc1 | inactive
N=c1n(CCN2CCOCC2)c2ccccc2n1Cc1ccccc1Br | inactive
CCOc1ccc(NC(=O)c2cnccn2)cc1 | inactive
Cc1nnc(SCC(=O)c2cc(C)n(C3CC3)c2C)s1 | inactive
O=C1/C(=C\Nc2ccc(OC(F)(F)F)cc2)CCN1c1ncccn1 | inactive
O=C(COc1ccccc1)Nc1nc2ccccc2[nH]1 | inactive
COc1ccccc1NC(=O)CSc1nccc(=O)[nH]1 | inactive
CCSc1nnc(-c2ccc(Cl)cc2Cl)o1 | inactive
O=C(CSc1ncnc2ccccc12)N1CCN(c2ccccc2)CC1 | inactive
CCOC(=O)C(C(=O)OCC)=C1OC(=O)c2ccccc21 | inactive
Nc1ccc(Oc2ccc([N+](=O)[O-])cc2[N+](=O)[O-])cc1 | inactive
O=C(CSc1nnc(-c2cccs2)o1)c1cccs1 | inactive
CCOc1ccc(Br)cc1S(=O)(=O)Nc1ccccc1N1CCOCC1 | inactive
COC(=O)c1ccc(Nc2nc(C)cc(C)n2)cc1 | inactive
CCOC(=O)N1CCN(C(=O)c2ccc(N(Cc3ccc(C)cc3)S(C)(=O)=O)cc2)CC1 | inactive
OC(CCCCN1CCCCC1)c1ccccc1 (configuration not stated) | inactive
O=C(Oc1ccc2ccccc2c1)c1ccco1 | inactive

SMILES | outcome
Clc1cccc(-c2nc(-c3ccccn3)no2)c1 | active
Cc1ccccc1/C=C1\CCCc2ccccc2C1=O | inactive
Oc1ccccc1-c1cc(-c2cccc(F)c2)n[nH]1 | inactive
c1ccc(C2=Nn3c(nnc3-c3ccncc3)SC2)cc1 | inactive
CCc1cccc(CC)c1NC(=O)CN1CC(C)SC1=NC1CCCCC1 (configuration not stated) | inactive
O=C(NCCN1CCOCC1)c1ccc2ccccc2n1 | inactive
COCc1nnc(NS(=O)(=O)c2c(C)cc(C)cc2C)s1 | inactive
Cc1ccc(-c2ccccc2NC(=O)CCl)o1 | inactive
COc1ccc(-c2nc3ccccc3s2)cc1O | active
O=C(NCCCc1ccccc1)c1cnc2n(c1=O)CCS2 | inactive
CCOC(=O)c1c(C)oc2cc3c(C(=O)OCC)c(C)oc3cc12 | inactive
CSCCOC(=O)c1[nH]c2c(c1C)C(=O)CC(c1ccco1)C2 (configuration not stated) | active
CCCCCOc1ccc(C(=O)C(c2ccccc2)N2CCOCC2)cc1 (configuration not stated) | inactive
O=C(Nc1ccc(N2CCCCC2)cc1)c1ccc(F)cc1 | inactive
Fc1ccccc1-c1nc(-c2ccccc2)no1 | inactive
O=C(c1ccco1)N1CCN(C(=O)N2c3ccccc3Sc3ccccc32)CC1 | active
Cc1nc(CC(=O)c2c(C)cc(O)cc2O)cs1 | inactive
CC(=O)N1CCc2[nH]c3ccccc3c2C1 | inactive
Cc1ncc(S(=O)(=O)c2ccccc2)c(-c2ccc(Cl)cc2Cl)n1 | inactive
Cc1c(C(=O)OCC(C)C)[nH]c2c1C(=O)CC(c1cccs1)C2 (configuration not stated) | inactive
c1ccc2c(-c3nc(-c4ccncc4)no3)cccc2c1 | inactive
Cn1c(SCC(=O)N2CCOCC2)nc(O)cc1=O | inactive
CC(=O)NCCSCCNC(C)=O | inactive
CCOc1cc(C(=O)N2CCc3cc(OC)c(OC)cc3C2)ccc1OC(F)F | active

SMILES | outcome
Nc1ccc2nc(-c3ccc(N)c(Cl)c3)[nH]c2c1 | inactive
CN1CCN(c2ccccc2NC(=O)c2ccc(-c3ccccc3)cc2)CC1 | inactive
Cc1ncc(S(=O)(=O)c2ccc(Cl)cc2)c(-c2ccccc2)n1 | inactive
CCOC(=O)CSc1nnc(N)s1 | inactive
Cc1cc(N)n2ncc(-c3ccccc3)c2n1 | inactive
Cc1ccccc1C(=O)N1CCC(C(=O)Nc2ccc3c(c2)OCCO3)CC1 | inactive
c1ccc(-c2nc3ccccc3o2)nc1 | inactive
Cc1nc(Cl)sc1C(=O)O | inactive
CCCCCCc1ccc(OCC(=O)O)cc1OCC(=O)O | inactive
Cc1cc(C)nc(NC(=O)c2cc3ccccc3o2)n1 | inactive
CC(C)(C)c1ccc(C(=O)Nc2cnccn2)cc1 | active
Cc1cnc(C)c(N2CCC(C(=O)NC(C)c3cccs3)CC2)n1 (configuration not stated) | inactive
CCOc1ccccc1NC(=O)CN(c1ccc(OC)cc1)S(=O)(=O)c1c(C)noc1C | inactive
Cc1[nH]c2ccccc2c1/C=N/n1cnnc1 | inactive
CCN1CCN(c2ncnc3c2cnn3-c2ccc(Cl)cc2)CC1 | inactive
Cc1ccc(NC2=NC(c3ccc(O)cc3)n3c(nc(C)cc3=O)N2)cc1 (configuration not stated) | inactive
O=C(Cn1cnc2c(nnn2Cc2ccccc2)c1=O)N1CCN(c2ccccc2)CC1 | inactive
O=C(Cc1ccc(F)cc1)NCCc1ccccc1 | inactive
Cc1ccc(C(=O)c2nocc2C(=O)c2cccs2)cc1 | inactive
CCCCS(=O)(=O)/C=C\C=C/S(=O)(=O)CCCC | active
O=C(CN1CCN(C(=O)c2ccco2)CC1)Nc1c2c(nc3c1CCC3)CCCC2 | inactive
